For 17 compounds, Potency results are on record in PubChem BioAssay (NCATS).

Results filed as inconclusive are left out. Entries that show only a call come without a potency. Activity calls are given as the source filed them. Calls come from the whole dose curve; as a rule, active = well fitted cell-killing curve with a large enough effect; inconclusive = small, poorly fitted or top-dose-only effect; inactive = flat fitted curve, though single readings scatter.
Potency is the fitted concentration of half-maximal effect.

The first assay can be described thus: UWB1.289 Cancer Cell Toxicity qHTS against the NCATS CANVASS Library (AID 1347347). Note: nearly all actives have a fitted effect of over 60% in size. As to conditions: UWB1.289 viability, CellTiter-Glo luminescence, 72 h; series mostly up to 38.3 µM. The procedure, abridged: (§1)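 ATP content after 72 h treatment, detected by CellTiter-Glo luminescence (15min room-temperature development), reflects cell viability. Wells contained 1000 cells and received compounds at 11 concentrations.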
Background: In qHTS, concentration-response curves come from the screen itself.
In the case of `CC1=CC2CC[C@@H]3[C@@H](C)C[C@H](C)[C@@H](C1)N23` (some centres not stated), the Potency result is “inactive”. `C[C@@H]1CC[C@@H](c2ccoc2)N2C[C@@]3(CC[C@@H]12)CS[C@@]1(CC[C@H]2[C@H](C)CC[C@@H](c4ccoc4)N2[C@@H]1O)C3`: the Potency is 6.66 µM (active). On the same count and under the same terms, the entry for `CCN1C[C@]2(C)CC[C@@H](O)[C@]34C1[C@H](C[C@H]23)C12CCC(CC14)[C@](O)(CO)[C@H]2O` (some centres not stated) is “inactive”; for `CO[C@@H](/C=C/CC/C=C/C(=O)O)[C@@H](O)[C@H](C)[C@@H](O)/C(C)=C/[C@H](C)C(=O)CCCC1CC(=O)NC(=O)C1` it is “inactive”.

Turning to `C[C@]12CC(O)C3[C@@H](CCC4C[C@@H](O)CC[C@@]43CO)[C@@]1(O)CCC2C1=CC(=O)OC1` (some centres not stated), the Potency result is “inactive”. Turning to `CO[C@@H](/C=C/CC/C=C/C(=O)O)[C@@H](O)[C@H](C)/C=C(\C)[C@@H](O)[C@H](C)C(=O)CCCC1CC(=O)NC(=O)C1`, the Potency entry is “inactive”.

As to `O=C(c1ccccc1O)c1[nH]c(Cl)c(Cl)c1-n1c(C(=O)c2ccccc2O)cc(Cl)c1Cl`, the Potency is 3.75 µM (active). The same measure, in the same setting: the entry for `CC[C@@H]1CN2CC[C@@]3(O)C(=Nc4cccc(OC)c43)[C@@H]2C[C@@H]1/C(=C\OC)C(=O)OC` is “inactive”; for `c1ccc2c3c([nH]c2c1)CNCC3` it is “inactive”. Take `CNCCc1ccccc1`: the Potency entry was “inactive”. Still for that read-out and setting: the figure for `CCCCC[C@@H]1OC(=O)[C@@H](C)N(C)C(=O)[C@H](CCCCC)OC(=O)C(C)N(C)C(=O)[C@H](CCCCC)OC(=O)[C@@H](C)N(C)C(=O)[C@H](CCCCC)OC(=O)C(C)N(C)C1=O` (some centres not stated) is 13.3 µM (active). Still for that read-out and setting: in the case of `CO[C@H](c1ccccc1)[C@H]1NC(=O)C(C)NC(=O)C(C[C@@H](C)CO)N(C)C(=O)[C@@H](C(O)c2cn(C(C)(C)C3CO3)c3ccccc23)NC(=O)C(C(C)C=C(C)C)NC(=O)C(CC(C)C)N(C)C(=O)C(C(C)C)NC1=O` (some centres not stated) it was “inactive”; in that of `CC1=CC(=O)C2=C(C)C[C@H](O)[C@@H]3[C@H](OC(=O)[C@@H]3C)[C@@H]12`, “inactive”; in that of `CCN1C[C@]2(C)CC[C@H](O)[C@]34C1C(C[C@H]23)[C@@]12CC[C@H](CC14)[C@](O)(COC(=O)c1ccc(OC)c(OC)c1)[C@H]2O` (some centres not stated), “inactive”. On the same count and under the same terms, in the case of `CCC(=O)CCCCC[C@@H]1NC(=O)[C@H]2CCCCN2C(=O)[C@H]([C@@H](C)CC)NC(=O)[C@H](Cc2cn(OC)c3ccccc23)NC1=O` it was 2.11 µM (active).

The next assay can be described thus: OV-SAHO Cancer Cell Toxicity qHTS against the NCATS CANVASS Library (AID 1347348). Note: nearly all actives have a fitted effect of over 55% in size. As to conditions: OV-SAHO viability, CellTiter-Glo luminescence, 72 h; series mostly up to 38.3 µM. The procedure, abridged:
as §1
Consider `CC1=CC2CC[C@@H]3[C@@H](C)C[C@H](C)[C@@H](C1)N23` (some centres not stated), for which the Potency result is “inactive”. Same read-out and setting: the entry for `CC=C1CN(C=O)[C@H]2C[C@@H]1[C@@H](C(=O)OC)[C@@]13CCOC21Nc1ccccc13` (some centres not stated) is “inactive”; for `C[C@@H]1CC[C@@H](c2ccoc2)N2C[C@@]3(CC[C@@H]12)CS[C@@]1(CC[C@H]2[C@H](C)CC[C@@H](c4ccoc4)N2[C@@H]1O)C3` it is 5.94 µM (active).

With `CCN1C[C@]2(C)CC[C@@H](O)[C@]34C1[C@H](C[C@H]23)C12CCC(CC14)[C@](O)(CO)[C@H]2O` (some centres not stated), the Potency result is “inactive”. `CO[C@@H](/C=C/CC/C=C/C(=O)O)[C@@H](O)[C@H](C)[C@@H](O)/C(C)=C/[C@H](C)C(=O)CCCC1CC(=O)NC(=O)C1`: the Potency entry was “inactive”.

With `CCCC[C@@H]1CC[C@H]2CCCC(CCC)N12` (some centres not stated), the Potency result is “inactive”. The same measure, in the same setting: the entry for `C[C@]12CC(O)C3[C@@H](CCC4C[C@@H](O)CC[C@@]43CO)[C@@]1(O)CCC2C1=CC(=O)OC1` (some centres not stated) is “inactive”; for `CO[C@@H](/C=C/CC/C=C/C(=O)O)[C@@H](O)[C@H](C)/C=C(\C)[C@@H](O)[C@H](C)C(=O)CCCC1CC(=O)NC(=O)C1` it is “inactive”. Same read-out and setting: the figure for `O=C(c1ccccc1O)c1[nH]c(Cl)c(Cl)c1-n1c(C(=O)c2ccccc2O)cc(Cl)c1Cl` is 2.11 µM (active). Take `CC[C@@H]1CN2CC[C@@]3(O)C(=Nc4cccc(OC)c43)[C@@H]2C[C@@H]1/C(=C\OC)C(=O)OC`: the Potency result is “inactive”. Regarding `c1ccc2c3c([nH]c2c1)CNCC3`, the Potency entry is “inactive”. On the same count and under the same terms, in the case of `CNCCc1ccccc1` it was “inactive”; in that of `CCCCC[C@@H]1OC(=O)[C@@H](C)N(C)C(=O)[C@H](CCCCC)OC(=O)C(C)N(C)C(=O)[C@H](CCCCC)OC(=O)[C@@H](C)N(C)C(=O)[C@H](CCCCC)OC(=O)C(C)N(C)C1=O` (some centres not stated), 3.34 µM (active); in that of `CO[C@H](c1ccccc1)[C@H]1NC(=O)C(C)NC(=O)C(C[C@@H](C)CO)N(C)C(=O)[C@@H](C(O)c2cn(C(C)(C)C3CO3)c3ccccc23)NC(=O)C(C(C)C=C(C)C)NC(=O)C(CC(C)C)N(C)C(=O)C(C(C)C)NC1=O` (some centres not stated), “inactive”. Consider `CC1=CC(=O)C2=C(C)C[C@H](O)[C@@H]3[C@H](OC(=O)[C@@H]3C)[C@@H]12`, for which the Potency entry is “inactive”. Still for that read-out and setting: in the case of `CCN1C[C@]2(C)CC[C@H](O)[C@]34C1C(C[C@H]23)[C@@]12CC[C@H](CC14)[C@](O)(COC(=O)c1ccc(OC)c(OC)c1)[C@H]2O` (some centres not stated) it was “inactive”; in that of `CCC(=O)CCCCC[C@@H]1NC(=O)[C@H]2CCCCN2C(=O)[C@H]([C@@H](C)CC)NC(=O)[C@H](Cc2cn(OC)c3ccccc23)NC1=O`, 3.75 µM (active).
